Screening data deposited in PubChem by several laboratories.
CCHF vOTU inh – blocks the CCHF virus ovarian tumor domain protease; CCHFV vOTU protease, Pep-AMC fluorescence; inhibition, % at 11.5 µM; 370,000 tested, 0.55% active
GDH-TPI counter-1 – GDH-TPI coupled enzyme inhibition counter-screen; 360,000 tested, 1.2% active; inhibition, % at 4.8 µM; AID 588335; GDH-TPI coupled enzyme counterscreen, NADH absorbance
Mtb FBA inh – inhibitors of M. tuberculosis fructose-bisphosphate aldolase | P9WQA3 | inhibition, % at 1 µM | purified M. tuberculosis FBA, fluorescence read-out | 360,000 tested, 2.3% active | AID 588726; in the data active = inhibition above about 27%
Target sequence (P9WQA3 whole entry, looked up): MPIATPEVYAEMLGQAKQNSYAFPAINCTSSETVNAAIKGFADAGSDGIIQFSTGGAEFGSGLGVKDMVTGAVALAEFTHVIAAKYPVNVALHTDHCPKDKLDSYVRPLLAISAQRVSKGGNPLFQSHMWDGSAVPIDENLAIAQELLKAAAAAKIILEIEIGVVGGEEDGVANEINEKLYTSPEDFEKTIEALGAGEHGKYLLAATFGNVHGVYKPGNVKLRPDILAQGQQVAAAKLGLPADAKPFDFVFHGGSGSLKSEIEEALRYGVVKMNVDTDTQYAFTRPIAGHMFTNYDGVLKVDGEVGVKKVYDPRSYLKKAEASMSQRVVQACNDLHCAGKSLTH
BH1578 lux ind – induces V. cholerae light production without autoinducers; 350,000 tested, 0.16% active; activation, % at 18.7 µM; AID 588436; V. cholerae BH1578 lux reporter, luminescence, 6 h; in the data active = activation mostly above about 9.7%, no sharp cut-off
Mtb FBA confirm – confirmation of M. tuberculosis fructose-bisphosphate aldolase inhibitors. shares compounds with Mtb FBA inh. purified M. tuberculosis FBA, fluorescence read-out. inhibition, % at 1 µM. 5,600 tested, 78% active. AID 651616; in the data active = inhibition above about 27%
GDH-TPI counter-2 – GDH-TPI inhibition counter-screen for FBA inhibitors | inhibition, % at 1 µM | GDH-TPI coupled enzyme counterscreen, fluorescence | 5,600 tested, 81% active | AID 652141 | shares compounds with Mtb FBA inh; in the data active = inhibition above about 10%
GDH-TPI DR – GDH-TPI dose response counter-screen for Mtb FBA; shares compounds with Mtb FBA inh; GDH-TPI coupled enzyme assay, fluorescence, artifact counterscreen; IC50, µM; 170 tested, 79% active; AID 652145; call rule not given here
Numbers stand for hits; i = inactive; nt = not tested or not shown; + = active, no number. Only some compounds are listed: those with a hit (about 3.9% of all), similar ones and a draw of the others. Rule as the data show it, unless noted: active = inhibition above about 30%; inactive = the rest.

SMILES | CCHF vOTU inh | GDH-TPI counter-1 | Mtb FBA inh | BH1578 lux ind | Mtb FBA confirm | GDH-TPI counter-2 | others
COc1ccc(OC)c2c1C(=O)CC2C (stereo not drawn) | i | i | 48 | i | i | i
O=C(CSc1nnnn1C1CCCC1)Nc1ccccc1N1CCOCC1 | i | i | i | i | nt | nt
O=c1c2ccccc2nc2n1CCN2Cc1ccc(Cl)cc1 | nt | i | 34 | i | 192 | 170
CC(C)C1C(c2ccccc2)N(C)C(c2ccccc2)CC1(O)c1ccccc1 (stereo not drawn) | i | i | i | i | nt | nt
CC1CC(=O)N(CC(=O)N2CCCC2)c2ccccc2S1 (stereo not drawn) | nt | i | i | i | nt | nt
COc1cccc2c(=O)c3c(oc12)CCCC3 | i | i | 45 | i | 131 | 94
CNC(=O)c1ccc(-c2ccc(F)cc2)s1 | i | i | 41 | i | 115 | 95
Clc1ccc(-n2nnc(-c3cccnc3Cl)n2)cn1 | i | i | i | i | nt | nt
CC(=O)N1CCN(c2ccc(NC(=O)c3ccc(C)c([N+](=O)[O-])c3)cc2)CC1 | i | i | i | i | nt | nt
Cc1ncc(CO)c(/C=N/NC(=O)c2ccoc2C)c1O | i | i | 33 | i | i | i
Cc1c(NC(=S)N/N=C/c2ccc(N(C)C)cc2)c(=O)n(-c2ccccc2)n1C | i | 33 | 33 | i | 116 | 88
CC1(C)Cc2nc(NC3CCCCC3)c(C#N)cc2CO1 | i | i | 35.8 | i | 127.4 | 110.6
CCCCN(C)C(=O)CCC(=O)Nc1ccc2nc(N3CCOCC3)cc(C)c2c1 | i | i | 49.2 | i | 154.0 | 124.7
CC#CC[N+](C)(C)CCCCCCCC | i | i | i | i | nt | nt
O=C(NCc1ccccc1Cl)c1ccc[nH]1 | i | i | i | i | nt | nt
O=C(O)CN1C(=O)C(=O)N(Cc2c(F)cccc2Cl)C1=O | i | i | i | i | nt | nt
Cc1ccc2c(c1)=NC(=O)/C(=C/c1c(O)[nH]c(=O)[nH]c1=O)C=2 | i | i | 35 | i | 95 | 65
O=C(Nc1ccc(F)c(Cl)c1)c1csc([C@@H]2C[C@H](O)[C@@H](CO)O2)n1 | i | i | i | i | nt | nt
COc1cccc2c(=O)cn[nH]c12 | i | i | 76 | i | i | i
COc1ccc(-c2oc3ccccc3c2C(=O)OCc2ccccc2)cc1 | i | i | 99 | i | + | 175
Cc1oc2ccc(OC(=O)N(C)C)cc2c1C(=O)OC(C)C | i | i | i | nt | nt | nt
Cc1cc(OC(C)C(=O)NCCN2CCOCC2)c2c(C)c(C)c(=O)oc2c1 (stereo not drawn) | i | i | 51 | i | 116 | 94
Cc1cc(C)cc(Oc2ccc(C(F)(F)F)cc2C#N)c1 | i | i | i | i | nt | nt
CCCCn1c(=O)nc2n(-c3ccccc3)c3ccccc3cc-2c1=O | i | i | 46 | i | 123 | 98
O=C(O)Cn1c(-c2ccccc2)nc2ccccc21 | i | i | i | i | nt | nt
SMILES | CCHF vOTU inh | GDH-TPI counter-1 | Mtb FBA inh | BH1578 lux ind | Mtb FBA confirm | GDH-TPI counter-2 | others
O=C(COC(=O)c1ccccc1NCCO)NCCc1ccccc1 | i | i | 77.0 | i | 47.4 | 38.2
CCCC[n+]1ccn(-c2nc3ccccc3nc2[N-]S(=O)(=O)c2ccccc2)c1 | i | i | 33 | i | + | 197
Cc1ccc(Oc2ccc(NC(=O)CSc3n[nH]c(N)n3)cc2)cc1 | i | i | 32 | i | i | i
CCOc1ccc(NC(=O)NNC(=O)c2ccc3ccccc3c2O)cc1 | i | i | 40 | i | 28 | i | GDH-TPI DR=5.7
CCOC(=O)C1=C(C)NC(C)=C(C(=O)OCC)C1c1ccc(OC)cc1 | i | i | i | i | nt | nt
COc1ccc2c(CN3CCN(C(C)=O)CC3)cc(=O)oc2c1 | i | nt | i | nt | nt | nt
CCOC(=O)COc1ccc(-c2nnc(-c3ccccc3)o2)cc1 | i | i | 59 | i | 41 | 35
CCCCc1cc(=O)oc2cc(C)cc(OCC(=O)NCC3CCC(C(=O)O)CC3)c12 (stereo not drawn) | i | i | 67.0 | i | i | i
Cc1cccc(N=N/C(=C\O)C(=O)c2ccc(Br)cc2)c1 | i | i | i | i | nt | nt
Cc1cc(OCC(=O)NCCc2ccc(S(N)(=O)=O)cc2)c2c(C)c(C)c(=O)oc2c1 | i | i | 65 | i | i | i | GDH-TPI DR=2
C=CC[C@]12C[C@@]3(O[C@H](c4ccc(C(F)(F)F)cc4)N=C3C[C@H](c3ccc(OC)cc3)[C@H]1C)N(Cc1ccncc1)C2=O | i | nt | nt | nt | nt | nt
COc1cccc(C(NC(C)=O)c2nc(-c3cccc4cccnc34)cs2)c1 (stereo not drawn) | i | i | i | i | nt | nt
O=C(NC1CCCCCCC1)c1ccc(CNc2c(N3CCOCC3)c(=O)c2=O)cc1 | i | i | i | i | nt | nt
CCCN1CCCc2cc(CN(CCCN3CCOCC3)C(=O)Nc3ccc(OCC)cc3)ccc21 | i | i | i | i | nt | nt
O=C(c1ccccc1)N1N=C(C(F)(F)F)CC1(O)c1ccccc1O (stereo not drawn) | i | i | i | i | nt | nt
c1ccc(-c2ccc3ccccc3n2)cc1 | i | i | i | i | nt | nt
Cc1cc(C)n2cc(CSc3ncccc3C(=O)O)nc2n1 | i | i | 82 | nt | 199 | 179
CCN(CC(=O)Nc1c(F)cccc1F)C(=O)C1CCN(S(=O)(=O)c2ccc(F)cc2)CC1 | i | i | i | i | nt | nt
COc1ccc(/C=C(/NC(=O)c2ccc([N+](=O)[O-])cc2)C(=O)NCCCN(C)C)cc1 | i | i | i | i | nt | nt
COc1cc(-c2nnc(-c3ccccc3)o2)cc(OC)c1OC | i | i | i | i | nt | nt
Nc1ccc2oc(-c3ccccn3)nc2c1 | i | i | i | i | nt | nt
CCC(=O)N1CCc2cc(S(=O)(=O)NCCCN(CC)Cc3ccccc3)ccc21 | i | i | i | i | nt | nt
COc1ccc(-c2oc3ccccc3c2C(=O)OCc2ccc(O)cc2)cc1 | i | i | 74 | i | 60 | 64
COC(=O)C1=CN(Cc2ccc(OC)cc2)C=C(C(=O)OC)C1c1ccsc1 | i | i | 98 | i | 131 | 86
O=C(Nc1ccc(F)c(Cl)c1)Nn1cnnc1 | i | i | i | i | nt | nt
CCCc1cc(=O)oc2cc(C)cc(OC(C)C(=O)NCCCn3ccnc3)c12 (stereo not drawn) | i | i | 75 | i | 175 | 164
Cc1cc(OC(C)C(=O)NCC(O)c2ccccc2)c2c3c(c(=O)oc2c1)CCC3 (stereo not drawn) | i | i | 77 | i | 32 | 35
Cc1cc(=O)oc2cc(OCC(=O)OCC(=O)NC(C)C)ccc12 | i | i | 48 | i | 107 | 85
